# Assay results: PubChem BioAssay AID1259420 (Broad Institute, 2018)
# “And” between values parts separate entries of the source, which are not always exact repeats. Equal entries are not always repeated. Out of some 1,000 compounds screened, about 250 (25%) were called active. Roughly 31% stayed inconclusive and do not appear here. The list is a sample of the results. Potency and affinity values are given separately. Unmarked numbers belong to inactive results. The rule behind the calls is not given here.
# Experiment: compound activity on host-cell Toxoplasma growth – dose response (AID 1259420);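 note: host cells were HeLa; final incubation lasted 72 hours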
# Conditions: Toxoplasma gondii growth in host cells, no IFN-gamma
structure (smiles),measurement,setting,value
COCC1COCCC12CCN(C(=O)c1ccc(C)nc1)CC2 (centres undefined),max activity,at 19.5 µM unless noted,6.91% [at 2.6 µM]
CCCN(C/C=C/I)C1CCc2cccc(O)c2C1 (centres undefined),max activity,at 19.5 µM unless noted,15.1%
CC(C)NC(=O)N1CC(=O)N2[C@@H](CO)[C@H](c3ccc(/C=C/c4ccccc4)cc3)[C@@H]2C1,max activity,at 19.5 µM unless noted,-13.4% [at 0.16 µM]
O=C(C1CCOCC1)N1CC(=O)N2[C@H](C1)[C@H](c1ccc(/C=C/c3ccccc3)cc1)[C@@H]2CO,max activity,at 19.5 µM unless noted,-15.6% [at 2.6 µM]
CC1=NN(C2CCS(=O)(=O)C2)C(=O)C1(Sc1ccccc1)Sc1ccccc1 (centres undefined),max activity,at 19.5 µM unless noted,14.4% [at 10 µM]
CC(C)C#Cc1ccc([C@@H]2[C@@H](CO)N(C(=O)c3cccc(F)c3)[C@H]2C#N)cc1,max activity,at 19.5 µM unless noted,-12.4% [at 10 µM]
CC(C)CC#Cc1ccc([C@H]2[C@@H](CO)N3C(=O)CN(C(=O)c4cccc(F)c4)C[C@@H]23)cc1,max activity,at 19.5 µM unless noted,25.4%
O=C(CC1CC1)N[C@H]1CN(C(=O)c2ccoc2)C[C@@H]2CCCO[C@H]21,max activity,at 19.5 µM unless noted,-10.1% [at 10 µM]
CCc1c(C)sc2c1CCN(Cc1nc(-c3cccc(C)c3)oc1C)C2c1ccccc1 (centres undefined),max activity,at 19.5 µM unless noted,-7.44% [at 0.08 µM]
O=C1CNC[C@@H]2[C@@H](c3ccc(C#Cc4cccnc4)cc3)[C@@H](CO)N12,max activity,at 2.6 µM,9.41%
same,max activity,at 10 µM,-13%
CC(C)(O)C#Cc1cccc(-c2n[nH]c(Cc3ccccc3)n2)c1,max activity,at 19.5 µM unless noted,21.1%
Cc1cccc(CNC2=NCCNC23CCN(S(=O)(=O)c2ccc4c(c2)CCCC4)CC3)c1,max activity,at 19.5 µM unless noted,-9.87%
Cc1ccc(CNC2=NCCNC23CCN(S(=O)(=O)c2ccc(Cl)s2)CC3)cc1,max activity,at 19.5 µM unless noted,-6.39% [at 2.6 µM]
O=S(=O)(c1ccc2c(c1)CCCC2)N1CCC2(CC1)NCCN=C2NCc1ccc2c(c1)OCO2,max activity,at 19.5 µM unless noted,-6.04% [at 0.08 µM]
CCc1ccc(S(=O)(=O)N2CCC3(CC2)NCCN=C3NCc2cc(F)cc(F)c2)cc1,max activity,at 19.5 µM unless noted,-11.1% [at 0.08 µM]
CCc1ccccc1-c1cccc(-n2cnnc2)c1,max activity,at 19.5 µM unless noted,23.8% [at 10 µM]
CCc1cc(C(=O)Nc2ccc(C)cc2-c2cc(C)[nH]n2)c2c(C)noc2n1,max activity,at 19.5 µM unless noted,-5.68% [at 5 µM]
CN(C)CCN1CCOCC2(CCCN(C(=O)c3ccc4cc[nH]c4c3)C2)C1 (centres undefined),max activity,at 19.5 µM unless noted,-5.04% [at 2.6 µM]
COCC1CN(Cc2cc(C)on2)Cc2c1cnn2CC1CC1 (centres undefined),max activity,at 19.5 µM unless noted,-5.27% [at 10 µM]
COc1ccc(-n2c(C)c([N+](=O)[O-])c3ccc(O)cc32)cc1,max activity,at 19.5 µM unless noted,7.23% [at 1.2 µM]
COc1ccc(S(=O)(=O)N2CCCCN3[C@H](C2)[C@@H](c2ccc(C#CCC(C)C)cc2)[C@@H]3CO)cc1,max activity,at 19.5 µM unless noted,29.4% [at 10 µM]
COCCC(=O)C1Cc2nc(-c3ccccc3)sc2N1CC1CC1 (centres undefined),max activity,at 19.5 µM unless noted,-9.12% [at 0.3 µM]
O=C(C1CCCCC1)N1C[C@@H]2N[C@H](C1)C2c1ccc(-c2ccccc2F)cc1 (some centres undefined),max activity,at 19.5 µM unless noted,13.7% [at 2.6 µM]
C=CCN1C(=O)CC[C@H]2[C@@H]1CCN2S(=O)(=O)CC,max activity,at 19.5 µM unless noted,-17.5% [at 10 µM]
CCCNC(=O)N1C[C@@H]2N[C@H](C1)C2c1ccc(-c2ccc(OC)cc2)cc1 (some centres undefined),max activity,at 19.5 µM unless noted,11.6% [at 21 µM]
Cc1ccc(CN2CC3CN(Cc4cccc(F)c4)CC3C2)s1 (centres undefined),max activity,at 19.5 µM unless noted,-13.6% [at 1.2 µM]
Cc1cnc(N2CCC3(CCN(CC4CC4)C3=O)CC2)nc1,max activity,at 19.5 µM unless noted,-10.4%
COCC#Cc1ccc([C@@H]2[C@@H](CO)N3C(=O)CN(C(=O)c4ccncc4)C[C@@H]23)cc1,max activity,at 19.5 µM unless noted,-8.48% [at 10 µM]
CC(C)[C@H](CO)Nc1nc(Nc2ccc(C(=O)O)c(Cl)c2)c2ncn(C(C)C)c2n1,max activity,at 19.5 µM unless noted,-10.3% [at 10 µM]
O=C(NCc1ccccc1)C1CC2(CO1)CN(C(=O)c1ccc(F)cc1)c1ccccc12 (centres undefined),max activity,at 19.5 µM unless noted,-16.3% [at 10 µM]
O=C1N(CC2CC2)CCC12CCCN(Cc1cncc(Cl)c1)CC2 (centres undefined),max activity,at 19.5 µM unless noted,-16.7% [at 10 µM]
N#C[C@@H]1N[C@H](CO)[C@H]1c1ccc(-c2cccc(F)c2)cc1,max activity,at 19.5 µM unless noted,13.1%
O=C(Nc1ccc(F)cc1)N1CC(=O)N2[C@@H](CO)[C@@H](c3ccc(C4=CCCC4)cc3)[C@@H]2C1,max activity,at 19.5 µM unless noted,14.9%
CS(=O)(=O)N1CCN(C2CCOCC2)CC(C(=O)O)C1 (centres undefined),max activity,at 19.5 µM unless noted,-14.9% [at 5 µM]
COc1ccc(-c2nc(CN(c3ccccc3OC)S(=O)(=O)c3ccccc3)c(C)o2)cc1,max activity,at 19.5 µM unless noted,-9.94% [at 0.6 µM]
CCOc1ccc(-c2nc(CN(c3ccc(OC)cc3)S(=O)(=O)c3cccs3)c(C)o2)cc1,max activity,at 19.5 µM unless noted,18.6% [at 10 µM]
CC(C)Oc1ccc(NC(=O)c2nc3c(n2C(C)C)CCN(C(=O)c2ccccc2)C3)cc1,max activity,at 19.5 µM unless noted,12.7% [at 0.08 µM]
CCOC(=O)c1nn(Cc2ccccc2)c2c1CN(C(=O)CN1CC(c3ccccc3)CC1=O)CC2 (centres undefined),max activity,at 19.5 µM unless noted,-13.6%
O=C(C1CCOCC1)N1CC(=O)N2[C@@H](CO)[C@@H](c3ccc(C#CC4CCCCC4)cc3)[C@@H]2C1,max activity,at 19.5 µM unless noted,14.6%
CC(C)C#Cc1ccc([C@H]2[C@@H](CO)N3C(=O)CN(C(=O)NC4CCCC4)C[C@H]23)cc1,max activity,at 19.5 µM unless noted,-5.62% [at 10 µM]
Cc1nc2ccccc2n1CC(O)Cn1c2ccccc2c2ccccc21 (centres undefined),max activity,at 19.5 µM unless noted,-12.4%
O=C(Cc1cccnc1)N1CC(=O)N2[C@H](CO)[C@H](c3ccc(C#CC4CCCCC4)cc3)[C@H]2C1,max activity,at 19.5 µM unless noted,-8.11% [at 0.3 µM]
CN(C)C(=O)COCc1cncc2c1CCN(c1ccccn1)C2,max activity,at 19.5 µM unless noted,-8.88% and 11.8%
Cc1ccccc1S(=O)(=O)N1CCCCN2[C@H](C1)[C@H](c1ccc(C#CCN(C)C)cc1)[C@@H]2CO,max activity,at 19.5 µM unless noted,20.9% [at 10 µM]
Clc1ccccc1CSc1nc(NC2CCCCC2)c2ccccc2n1,max activity,at 19.5 µM unless noted,12.5%
CS(=O)(=O)N1CC(=O)N2[C@H](CO)[C@@H](c3ccc(Br)cc3)[C@H]2C1,max activity,at 19.5 µM unless noted,4.03%
COc1cccc(-c2ccc(C3[C@H]4CNC[C@@H]3N4CC3CCCCC3)cc2)c1 (some centres undefined),max activity,at 19.5 µM unless noted,15.2%
COc1cccc(-c2ccc(C3[C@H]4CNC[C@@H]3N4C(=O)NC3CCCCC3)cc2)c1 (some centres undefined),max activity,at 19.5 µM unless noted,28.1%
